From PubChem BioAssay (NCATS)
Records with an inconclusive call do not appear. The source made the active and inactive calls. The call rests on the fitted dose curve; in most records, active means well fitted inhibition curve with a large enough effect; inconclusive means small, poorly fitted or top-dose-only effect; inactive means flat fitted curve, though single readings scatter.

Tests used:
Experiment in all cases: Cytotoxic Profiling of Annotated Libraries Using Quantitative High-Throughput Screening (AID 1296008); further: nearly all actives have a fitted effect of over 60% in size
Settings in all cases: Five cell lines viability, CellTiter-Glo ATP luminescence, 48-72 h; max response: active compounds read low
CRL-7250 = system: CRL-7250
In short: (§1)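 Cytotoxicity was measured as CellTiter-Glo ATP luminescence, read after 10 min at room temperature. Compound treatment of the cells lasted 48 or 72 hr at 37 degrees Celsius in a qHTS format.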

HEK293 = system: HEK293
In short: as §1

HaCat = system: HaCat
In short: as §1

KB-3-1 = system: KB-3-1
In short: as §1

NIH3T3 = system: NIH3T3
In short: as §1
On the % scale 0 is the no-effect control and ±100 the full control effect; potency means the concentration at half of the fitted maximal effect.

CNc1nc(Nc2cn(C(C)(C)C#N)nc2C)ncc1C(F)(F)F
inactive: max response (CRL-7250) 0.355% | max response (HEK293) -5.29% | outcome (HaCat) | max response (KB-3-1) 6.02% | max response (NIH3T3) -4.77%

CC(=O)O[C@@H]1C=C2[C@H](CC[C@@]3(C)[C@@]2(O)CC[C@H]2Cc4c([nH]c5ccccc45)[C@@]23C)O[C@@H]1C(C)(C)O
inactive: max response (CRL-7250) -3.54% | max response (HEK293) -5.86% | outcome (HaCat) | max response (KB-3-1) 6.54% | max response (NIH3T3) 3.65%

CC(O)C/C=C/C=C/C(=O)OC1C=C2COC(=O)C2(O)C2(C)CCCC(C)(C)C12 (stereo not given)
inactive: outcome (CRL-7250) | max response (HEK293) -13.6% | outcome (HaCat) | max response (KB-3-1) 5.12% | max response (NIH3T3) -2.82%

COC(=O)C1=CO[C@@H](O[C@@H]2O[C@H](CO)[C@@H](O)[C@H](O)[C@H]2O)[C@@H]2[C@@H](C)[C@@H](O)C(O)[C@H]12 (stereo not given in full)
inactive: max response (CRL-7250) -0.07% | max response (HEK293) -12.7% | outcome (HaCat) | outcome (KB-3-1) | outcome (NIH3T3)

C/C(=C\CCC(C)CCO)C(=O)OC[C@H]1O[C@@H](O[C@@H]2OC=C(C(=O)O)[C@H]3CC[C@](C)(O)[C@@H]23)C(O)[C@@H](O)C1O (stereo not given in full)
inactive: max response (CRL-7250) 3.02% | max response (HEK293) 4.12% | outcome (HaCat) | outcome (KB-3-1) | outcome (NIH3T3)

CC(C)(O)c1ccc2c(c1)C(=O)C[C@H]1[C@](C)(C(=O)O)CCC[C@]21C
inactive: max response (CRL-7250) -1.21% | max response (HEK293) -10.2% | outcome (HaCat) | max response (KB-3-1) 5.87% | outcome (NIH3T3)

COCCCc1sc(-c2ccccc2)nc1C(=O)Nc1ccccc1-c1nc2cc(CN3CCCC3)cnc2s1
inactive: outcome (CRL-7250) | max response (HEK293) -7.81% | outcome (HaCat) | outcome (KB-3-1) | outcome (NIH3T3)

COc1cc2c(cc1O)C(c1ccc(O)cc1)C(C)C(C)C2 (stereo not given)
inactive: max response (CRL-7250) -22.8% | max response (HEK293) -21.2% | outcome (HaCat) | max response (KB-3-1) -7.89% | max response (NIH3T3) -6.55%

C[C@@H]1O[C@@H](O[C@H]2[C@H](O)[C@@H](O[C@@H]3O[C@H](CO)[C@H](O)[C@H](O)[C@H]3O)[C@H](O[C@H]3CC[C@@]4(C)C(CC[C@]5(C)C4CC=C4[C@@H]6CC(C)(C)CC[C@]6(C(=O)O[C@@H]6O[C@H](CO)[C@@H](O)[C@H](O)[C@H]6O)CC[C@]45C)C3(C)C)O[C@@H]2C(=O)O)[C@H](O)[C@H](O)[C@H]1O (stereo not given in full)
inactive: max response (CRL-7250) -0.719% | max response (HEK293) 0.183% | outcome (HaCat) | max response (KB-3-1) 9.11% | max response (NIH3T3) -6.48%

CC1OC(OC2C(OC3C(O[C@H]4CC[C@@]5(C)C(CC[C@]6(C)C5C(=O)CC5=C7CC(C)(C)CC(O)[C@]7(C)CC[C@]56C)C4(C)C)OC(C(=O)O)C(O)C3O)OCC(O)C2O)C(O)C(O)C1O (stereo not given in full)
inactive: max response (CRL-7250) 0.224% | max response (HEK293) 2.58% | outcome (HaCat) | outcome (KB-3-1) | max response (NIH3T3) -0.899%

CCCNCCOc1ccc(NC(=O)c2c[nH]c3c2C(=O)CCC3)cc1F
inactive: max response (CRL-7250) -8.08% | max response (HEK293) -31.5% | max response (HaCat) -4.5% | max response (KB-3-1) 6.85% | outcome (NIH3T3)

CC1=COC(OC2OC(CO)C(O)C(O)C2O)C2C(CO)CC(OC(=O)/C=C/c3ccc(O)cc3)C12 (stereo not given)
inactive: max response (CRL-7250) 0.792% | max response (HEK293) 0.352% | max response (HaCat) 1.84% | outcome (KB-3-1) | outcome (NIH3T3)

COc1cccc(C)c1C(=O)O[C@@H]1C[C@H](O[C@H]2[C@H](O)C[C@H](O[C@@H]3CCC[C@H]4[C@H]3C=C[C@@H]3CCCC/C=C/[C@H]5C=C(C(=O)O)[C@@H](C)C[C@@]56OC(=O)C(=C6O)OC(=O)[C@@]34C)O[C@@H]2C)O[C@H](C)[C@H]1O
inactive: max response (CRL-7250) -2.06% | max response (HEK293) -11.9% | outcome (HaCat) | max response (KB-3-1) 6.21% | outcome (NIH3T3)

Cc1occc(=O)c1O[C@@H]1O[C@H](CO[C@@H]2OC[C@](O)(CO)[C@H]2O)[C@@H](O)[C@H](O)[C@H]1O
inactive: outcome (CRL-7250) | max response (HEK293) 0.165% | outcome (HaCat) | outcome (KB-3-1) | max response (NIH3T3) 1.4%

CC1=CC(=O)C(=C(C)C)CC2C(C)(O)CCC12O (stereo not given)
inactive: outcome (CRL-7250) | max response (HEK293) -0.243% | outcome (HaCat) | max response (KB-3-1) 8.8% | outcome (NIH3T3)

C=CC(C)(O)CCC1C(C)(O)CCC2C(C)(C)CCCC21C (stereo not given)
inactive: max response (CRL-7250) -9.7% | max response (HEK293) -3.72% | max response (HaCat) 3.9% | max response (KB-3-1) 9.64% | outcome (NIH3T3)

O=C(Nc1cc(-c2ccccc2)nn1-c1ccccc1F)c1ccc([N+](=O)[O-])cc1
active: Potency (HEK293) 23.1 µM
inactive: max response (CRL-7250) -9.65% | max response (HaCat) 2.32% | max response (KB-3-1) -2.53% | outcome (NIH3T3)

CC(C)C(NC(=O)c1ccc(O)cc1)C(=O)N1CCCC1C(=O)Nc1c(O)cccc1C(=O)O (stereo not given)
inactive: max response (CRL-7250) -0.89% | max response (HEK293) -9.61% | max response (HaCat) -4.47% | max response (KB-3-1) 5.36% | outcome (NIH3T3)

COc1c2cc(c(O)c1OC)CCCCC(O)CCc1ccc(O)c-2c1 (stereo not given)
inactive: max response (CRL-7250) -1.76% | max response (HEK293) -0.95% | outcome (HaCat) | max response (KB-3-1) 2.35% | max response (NIH3T3) -4.18%

CSCC1OC(n2cnc3c(=O)[nH]cnc32)C(O)C1O (stereo not given)
inactive: max response (CRL-7250) -7.17% | max response (HEK293) -2.06% | outcome (HaCat) | max response (KB-3-1) 2.69% | outcome (NIH3T3)

C[C@@H]1O[C@@H](O[C@H]2[C@H](O)[C@@H](O)[C@H](OC[C@H]3O[C@@H](OC(=O)[C@]45CCC(C)(C)C[C@H]4C4=CCC6[C@@]7(C)C[C@@H](O)[C@H](O)[C@@](C)(CO)C7[C@H](O)C[C@@]6(C)[C@]4(C)CC5)[C@H](O)[C@@H](O)[C@@H]3O)O[C@@H]2CO)[C@H](O)[C@H](O)[C@H]1O (stereo not given in full)
inactive: outcome (CRL-7250) | max response (HEK293) -10.1% | outcome (HaCat) | outcome (KB-3-1) | max response (NIH3T3) -2.14%

CC1OC(O[C@@H]2[C@@H](O)[C@H](OC(=O)[C@]34CCC(C)(C)C[C@H]3C3=CCC5[C@@]6(C)CC[C@H](O[C@@H]7O[C@H](C(=O)O)[C@@H](O)[C@H](O[C@@H]8OC[C@@H](O)[C@H](O)[C@H]8O)[C@H]7O[C@@H]7O[C@H](CO)[C@H](O)[C@H](O)[C@H]7O)[C@@](C)(C=O)C6CC[C@@]5(C)[C@]3(C)C[C@H]4O)O[C@H](C)[C@@H]2OC2OC(C)C(OC3OCC(O)C(O)C3O)C(O)C2O)C(O)C(O)C1O (stereo not given in full)
inactive: max response (CRL-7250) 4.06% | max response (HEK293) -14.3% | max response (HaCat) -4.11% | max response (KB-3-1) -3.93% | outcome (NIH3T3)

C/C=C/C=C/[C@@H]1O[C@](O)([C@H](CC)C(=O)NC/C=C/C=C(\C)[C@@H](OC)[C@@H](C)[C@@H]2O[C@H](/C=C/C=C/C=C(\C)C(=O)c3c(O)ccn(C)c3=O)[C@H](O)[C@@H]2O)[C@H](O)[C@H](O)C1(C)C
inactive: max response (CRL-7250) -0.994% | max response (HEK293) -2.35% | outcome (HaCat) | outcome (KB-3-1) | max response (NIH3T3) 2.66%

C[C@H](/C=C/[C@@]1(O)[C@H](C)CC(=O)CC1(C)C)O[C@@H]1O[C@H](CO[C@@H]2OC[C@@H](O)[C@H](O)[C@H]2O)[C@@H](O)[C@H](O)[C@H]1O
inactive: outcome (CRL-7250) | max response (HEK293) -7.74% | outcome (HaCat) | outcome (KB-3-1) | max response (NIH3T3) -1.42%

C[C@]12CCC[C@](C)(C(=O)O)C1[C@@H](O)[C@@H](O)C13CC(CCC12)C(CO)(O[C@@H]1O[C@H](CO)[C@@H](O)[C@H](O)[C@H]1O)C3 (stereo not given in full)
inactive: max response (CRL-7250) 4.72% | max response (HEK293) -8.27% | outcome (HaCat) | max response (KB-3-1) 8.89% | outcome (NIH3T3)

Cc1c(-c2ccc3c(c2)OCO3)oc2ccc(C(O)C(C)O)cc12 (stereo not given)
inactive: max response (CRL-7250) -2.17% | max response (HEK293) -10.1% | outcome (HaCat) | outcome (KB-3-1) | outcome (NIH3T3)

COC(=O)C1=COC(O[C@@H]2O[C@H](COC(=O)/C=C/c3ccc(O)cc3)[C@@H](O)[C@H](O)[C@H]2O)C2C(CO)=CCC12 (stereo not given in full)
inactive: outcome (CRL-7250) | max response (HEK293) -1.21% | outcome (HaCat) | outcome (KB-3-1) | max response (NIH3T3) 2.77%

CN1C(=O)N(c2cc(Cl)cc(Cl)c2)C(=O)[C@@]1(C)Cc1ccc(Br)cc1
inactive: max response (CRL-7250) -11.1% | max response (HEK293) -15.8% | max response (HaCat) -27.7% | max response (KB-3-1) 3.14% | outcome (NIH3T3)

Cc1sc(C)c(C(=O)NC2(c3ccc(C(=O)O)cc3)CC2)c1Cc1ccc(C(F)(F)F)cc1
inactive: max response (CRL-7250) -2.74% | max response (HEK293) -5.46% | outcome (HaCat) | max response (KB-3-1) 8.32% | outcome (NIH3T3)

CC1(C)CC=C(c2cnc3ccccc3c2)c2cc(C(=O)Nc3ccc(C(=O)O)cc3)ccc21
inactive: outcome (CRL-7250) | max response (HEK293) 2.92% | outcome (HaCat) | outcome (KB-3-1) | max response (NIH3T3) -2.18%

C=CC(C)(O)CC/C=C(\C)C(=O)O[C@@H]1[C@@H](O)[C@H](OC(C)(C=C)CC/C=C(\C)C(=O)O[C@@H]2O[C@H](CO)[C@@H](O)[C@H](O)[C@H]2O)O[C@H](CO)[C@H]1OC(=O)/C(C)=C/CCC(C)(O)C=C (stereo not given in full)
inactive: max response (CRL-7250) 1.38% | max response (HEK293) -3.95% | outcome (HaCat) | outcome (KB-3-1) | max response (NIH3T3) 1.18%

CC(=O)OC1C(O)C(C)(O)C(/C=C/C(=O)O)C2(C)CCCC(C)(C)C12 (stereo not given)
inactive: max response (CRL-7250) 4.11% | max response (HEK293) 0.298% | outcome (HaCat) | max response (KB-3-1) 6.25% | outcome (NIH3T3)

COc1cn(-c2ccc(-n3cccn3)cc2F)nc(-c2ccnn2-c2ccccc2)c1=O
inactive: max response (CRL-7250) 1.34% | max response (HEK293) -9.47% | max response (HaCat) -2.34% | max response (KB-3-1) 7.34% | outcome (NIH3T3)

COc1cc(CCCO)ccc1O[C@@H]1O[C@H](CO)[C@@H](O)[C@H](O)[C@H]1O
inactive: outcome (CRL-7250) | max response (HEK293) 0.679% | outcome (HaCat) | outcome (KB-3-1) | max response (NIH3T3) -1.2%

NCCCCN(Cc1nc2ccccc2[nH]1)[C@H]1CCCc2cccnc21
inactive: max response (CRL-7250) -5.02% | max response (HEK293) -0.584% | outcome (HaCat) | max response (KB-3-1) 1.94% | outcome (NIH3T3)

COc1cccc(CNc2ccc(S(=O)(=O)Nc3nc4ccccc4s3)cc2)c1O
inactive: max response (CRL-7250) 0.252% | outcome (HEK293) | max response (HaCat) -8.64% | max response (KB-3-1) 7.86% | max response (NIH3T3) -2.92%
